Results on 42 compounds are retold here after PubChem BioAssay (NCATS).

SMILES strings stand for the structures. Values without a mark were called inactive. Inconclusive results are not listed. Entries that show only a call come without a potency. Activity calls are given as the source filed them. Unless noted, the call rests on the fitted dose curve; in most records, active means well fitted curve in the direction sought with a large enough effect; inconclusive means small, poorly fitted or top-dose-only effect, or another doubt; inactive means no such curve, though single readings can be large; an effect the other way counts as inactive or inconclusive. Bridge positions count the residues as written; N and C are the ends. Square brackets hold non-standard residues; d marks the D form. Peptide text beside a SMILES is read from it. * marks the point of attachment. Ileψ(thiazoline)Cys = CC[C@H](C)[C@H](N)C1=N[C@H](C(=O)*)CS1; d(aIle) = CC[C@H](C)[C@@H](N)C(=O)O; dOrn = NCCC[C@@H](N)C(=O)O; Orn = NCCC[CH](N)C(=O)O

The target in assay [1] is Alpha-galactosidase (Coffea arabica) (UniProt Q42656). Kind of assay: Counterscreen for Glucocerebrosidase Inhibitors: qHTS Assay for Coffee Bean alpha-Galactosidase at pH 4.5 (AID 957). In outline: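 Fluorogenic qHTS at pH 4.5 (citrate buffer with Tween-20): 2 nM enzyme, 80 uM 4-MU-alpha-galactoside substrate, compound titrated 0.7 nM to 77 uM, 20 min room temperature. Glycine/NaOH stop; 4-MU read Ex 365/Em 440; Hill-equation AC50 against no-enzyme and enzyme controls.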
Alpha-galactosidase (Coffea arabica), sequence (Q42656 whole entry, looked up): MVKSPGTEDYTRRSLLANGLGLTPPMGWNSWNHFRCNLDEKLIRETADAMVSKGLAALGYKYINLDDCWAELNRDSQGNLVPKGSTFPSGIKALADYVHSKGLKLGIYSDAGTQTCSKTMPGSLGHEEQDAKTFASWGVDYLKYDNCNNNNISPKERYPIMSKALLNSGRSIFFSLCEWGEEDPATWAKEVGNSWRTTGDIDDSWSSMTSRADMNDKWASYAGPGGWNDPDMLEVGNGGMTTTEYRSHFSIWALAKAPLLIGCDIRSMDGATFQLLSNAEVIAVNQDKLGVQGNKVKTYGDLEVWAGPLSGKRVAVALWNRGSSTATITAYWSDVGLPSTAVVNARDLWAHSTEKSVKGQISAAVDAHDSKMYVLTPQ
(In general: A counterscreen serves to expose hits that act by an unwanted route or on another target.)

For assay [2] the target is unchanged. Kind of assay: Counterscreen for Glucocerebrosidase Inhibitors: qHTS Assay for Coffee Bean alpha-Galactosidase at pH 5.9 (AID 998). The procedure, abridged: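 In 50 mM citric acid pH 5.9 with 0.005% Tween-20, coffee bean enzyme hydrolyses 80 uM 4-MU alpha-D-galactopyranoside over 20 min at RT. Activity is normalized to controls; AC50 comes from Hill-modelled concentration-response data.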

Assay [3] in a line: Validation screen for inhibitors of Lassa infection (AID 463096; calls by dose curve; further: potency means the concentration at half of the fitted maximal effect).
Assay [4] deals with ATP-dependent 6-phosphofructokinase (Trypanosoma brucei brucei) (UniProt O15648). Kind of assay: qHTS Assay to Find Inhibitors of T. brucei phosphofructokinase: hit validation (AID 492961).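 Further: luminescence reports ADP formed as PFK phosphorylates fructose-6-phosphate with ATP.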 The procedure, abridged:
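PFK 1.25 nM, F6P 0.5 mM, ATP 0.1 mM, MgCl2 5 mM, 0.1 M TEA pH 8.0, Tween20 0.01%, BSA 0.1%; 45 min RT. ADP-Glo two-step detection, luminescence. qHTS titration; curve fitting with curve-class categorization.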
(In general: In qHTS, concentration-response curves come from the screen itself.)

Assay [5] deals with Ubiquitin carboxyl-terminal hydrolase 1 (Homo sapiens) (UniProt O94782). In words: Inhibitors of USP1/UAF1: Pilot qHTS (AID 504865).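 Further: rhodamine fluorescence freed from ubiquitin-rhodamine substrate followed over time; top concentration of the series differs between compounds; nearly all actives have a fitted effect of over 35% in size.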 In outline:
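1nM USP1/UAF1 + cpd, 15 min RT; start w/ Ub-Rho 150nM final; kinetic FL 480/540 nm, 6 reads q60 s. Buffer 50mM HEPES pH 7.8, 0.5mM EDTA, 1mM TCEP, 0.01% Tween-20, 0.1 mg/ml BSA.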

Assay [6] can be described thus: qHTS profiling for inhibitors of Plasmodium falciparum proliferation (AID 504749). Further: nearly all actives have a fitted effect of over 60% in size. Further: potency means the concentration at half of the fitted maximal effect. The following applies: P. falciparum in erythrocytes, SYBR Green DNA, 72 h. In outline:
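Quantitative HTS: compounds pinned into medium, infected erythrocytes added (0.3% parasitemia, 2.5% hematocrit), 72 h culture at 37 C under 5% CO2. Saponin/Triton lysis with SYBR Green I, overnight RT, then fluorescence read.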

[7] abbreviates: at 28.7 µM (top of the series), parasite line A.
[8] abbreviates: at 28.7 µM (top of the series), parasite line B.

ATP-dependent 6-phosphofructokinase (Trypanosoma brucei brucei), sequence (O15648 whole entry, looked up): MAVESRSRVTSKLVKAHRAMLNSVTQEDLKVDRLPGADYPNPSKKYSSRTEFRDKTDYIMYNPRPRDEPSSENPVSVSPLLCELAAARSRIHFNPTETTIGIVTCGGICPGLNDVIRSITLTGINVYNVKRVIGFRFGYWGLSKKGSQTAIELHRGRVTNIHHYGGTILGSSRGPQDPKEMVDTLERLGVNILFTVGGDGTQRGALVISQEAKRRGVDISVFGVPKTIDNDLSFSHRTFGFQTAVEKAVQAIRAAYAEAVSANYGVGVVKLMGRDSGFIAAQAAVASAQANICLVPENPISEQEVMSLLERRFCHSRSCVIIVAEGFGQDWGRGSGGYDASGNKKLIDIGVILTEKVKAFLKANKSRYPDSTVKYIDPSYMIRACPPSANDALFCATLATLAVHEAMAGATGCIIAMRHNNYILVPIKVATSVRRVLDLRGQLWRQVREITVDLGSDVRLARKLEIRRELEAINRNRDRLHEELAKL
Ubiquitin carboxyl-terminal hydrolase 1 (Homo sapiens), sequence (O94782 whole entry, looked up): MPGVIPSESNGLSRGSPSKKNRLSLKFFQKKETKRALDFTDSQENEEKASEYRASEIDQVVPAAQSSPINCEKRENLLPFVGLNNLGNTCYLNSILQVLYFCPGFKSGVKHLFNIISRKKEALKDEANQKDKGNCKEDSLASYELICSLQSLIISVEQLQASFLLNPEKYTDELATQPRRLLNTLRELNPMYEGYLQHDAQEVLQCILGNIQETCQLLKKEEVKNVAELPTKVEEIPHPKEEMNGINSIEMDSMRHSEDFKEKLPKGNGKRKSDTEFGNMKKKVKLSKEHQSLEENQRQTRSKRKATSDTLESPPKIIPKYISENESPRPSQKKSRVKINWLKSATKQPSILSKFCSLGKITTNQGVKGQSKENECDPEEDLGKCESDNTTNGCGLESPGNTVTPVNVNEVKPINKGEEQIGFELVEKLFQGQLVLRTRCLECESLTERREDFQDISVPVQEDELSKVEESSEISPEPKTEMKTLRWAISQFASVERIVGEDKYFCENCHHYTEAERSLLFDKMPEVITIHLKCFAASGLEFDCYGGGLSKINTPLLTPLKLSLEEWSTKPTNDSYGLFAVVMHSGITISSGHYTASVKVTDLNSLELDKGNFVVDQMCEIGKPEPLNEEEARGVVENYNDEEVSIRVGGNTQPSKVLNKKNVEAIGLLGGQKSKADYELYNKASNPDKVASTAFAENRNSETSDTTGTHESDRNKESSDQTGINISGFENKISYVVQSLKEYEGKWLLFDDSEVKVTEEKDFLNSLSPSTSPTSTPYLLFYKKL

Regarding `NCCCCCCNS(=O)(=O)c1cccc2c(Cl)cccc12`, the call in assay [1] and in assay [2] was inactive. In addition, the Potency entry in assay [3] is “inactive”.

Take `CC1(C)C(=O)N(CCN2CCC(C(=O)c3ccc(F)cc3)CC2)c2ccccc21`: the compound was classed as inactive in assay [1] and in assay [2]. For the same compound, the Potency result in assay [3] is “inactive”.

In the case of `CCn1c(=O)c2[nH]c(-c3ccccc3)nc2n(CC)c1=O`, in assay [2], the result was inactive. Moreover, the Potency result in assay [3] was “inactive”.

Turning to `CCCNC[C@H](O)COc1ccccc1C(=O)CCc1ccccc1`, the compound was called inactive in assay [1] and in assay [2]. Moreover, in assay [3], the Potency entry is “inactive”.

For the compound `CCSC(N)=Nc1ccc(C(F)(F)F)cc1`, the compound was classed as inactive in assay [1] and in assay [2]. In addition, the Potency entry in assay [3] is “inactive”.

Consider `CC(N)=NCc1cccc(CN)c1`, for which the compound was classed as inactive in assay [1] and in assay [2]. Besides, in assay [3], the Potency result is “inactive”.

For the compound `O=S(=O)(O)C1CCNCC1`, the result in assay [1] and in assay [2] was inactive. Besides, the Potency entry in assay [3] was “inactive”.

Regarding `Cn1cnc2c(NC3CCCC3)ncnc21`, the compound was classed as inactive in assay [1] and in assay [2]. Moreover, the Potency entry in assay [3] is “inactive”.

As to `COc1[nH]c2ccc(F)cc2c1C(=O)OCC1CCN(CCNS(C)(=O)=O)CC1`, the compound was classed as inactive in assay [1] and in assay [2]. Besides, the Potency result in assay [3] was “inactive”.

Regarding `COc1ccccc1CNCCCCCCNCCCCCCCCNCCCCCCNCc1ccccc1OC`, the compound was classed as inactive in assay [1] and in assay [2]. Besides, the Potency result in assay [3] was “inactive”.

On to `CCCCN1CCC(COC(=O)c2cc(Cl)c(N)c3c2OCCO3)CC1`, for which the outcome in assay [1] and in assay [2] was inactive. In addition, in assay [3], the Potency entry is “inactive”.

Consider `N#Cc1c(-c2ccccc2)no[n+]1[O-]`, for which, in assay [2], the outcome was inactive. Besides, the Potency in assay [3] was 10 µM (active).

Consider `Nc1ncnc2c1c(-c1ccc(Oc3ccccc3)cc1)cn2C1CCCC1`, for which the outcome in assay [1] and in assay [2] was inactive. In addition, the Potency entry in assay [3] is “inactive”.

As for `O=C(O)c1cc(=O)c2ccc(Cl)cc2[nH]1`, the result in assay [1] and in assay [2] was inactive. In addition, the Potency result in assay [3] was “inactive”.

For the compound `O=C(Nc1cc(C(=O)Nc2ccc(S(=O)(=O)O)cc2S(=O)(=O)O)cc(C(=O)Nc2ccc(S(=O)(=O)O)cc2S(=O)(=O)O)c1)Nc1cc(C(=O)Nc2ccc(S(=O)(=O)O)cc2S(=O)(=O)O)cc(C(=O)Nc2ccc(S(=O)(=O)O)cc2S(=O)(=O)O)c1`, the call in assay [1] was inactive. In assay [3], the Potency result is “inactive”.

Regarding `COc1ccc2c(c1)c(CC(=O)O)c(C)n2Cc1ccc(F)cc1`, the compound was called inactive in assay [1] and in assay [2]. Besides, in assay [3], the Potency entry is “inactive”.

Consider `CCCC(=O)NCCc1c2n(c3ccc(OC)cc13)Cc1ccccc1-2`, for which the call in assay [1] and in assay [2] was inactive. In assay [3], the Potency entry is “inactive”.

Regarding `CC(C)C[C@H](N)CSSC[C@@H](N)CC(C)C`, the compound was classed as inactive in assay [1] and in assay [2]. For the same compound, the Potency result in assay [3] was “inactive”.

Regarding `COc1ccc2c(c1)c(CC(=O)N1CCOCC1)c(C)n2C(=O)c1ccc(Cl)cc1`, the call in assay [1] and in assay [2] was inactive. The Potency result in assay [3] was “inactive”.

As to `NCCNS(=O)(=O)c1cccc2cnccc12`, the result in assay [1] and in assay [2] was inactive. In addition, the Potency result in assay [3] was “inactive”.

For `C[N+](C)(C)CCC(=O)c1cccc2ccccc12`, the call in assay [1] and in assay [2] was inactive. The Potency in assay [3] was 10 µM (active).

Turning to `CCCCOC(=O)NS(=O)(=O)c1sc(CC(C)C)cc1-c1ccc(Cn2c(CC)nc3c(C)cc(C)nc32)cc1`, the compound was classed as inactive in assay [2]. In addition, the Potency result in assay [3] is “inactive”.

Take `COc1ccccc1NC(=O)Nc1nc(-c2cccnc2)nc2ccccc12`: the compound was called inactive in assay [1] and in assay [2]. Moreover, in assay [3], the Potency result is “inactive”.

Consider `Cc1cc(N)c2ccccc2[n+]1CCCCCCCCCCCCCC[n+]1c(C)cc(N)c2ccccc21`, for which the compound was called inactive in assay [1] and in assay [2]. Also, the Potency in assay [3] was 7.08 µM (active).

For the compound `Cc1cc(C)c(NC(=O)C[C@H](CC(=O)O)c2cccc3ccccc23)c(C(=O)N2CCC3(CCCC3)CC2)c1`, the compound was classed as inactive in assay [1] and in assay [2]. Also, the Potency entry in assay [3] is “inactive”.

Take `Cc1cccc(C)c1NC(=O)C[N+](C)(C)C`: the result in assay [1] was inactive. Moreover, the Potency result in assay [3] was “inactive”.

Take `CN(C)CCCCSC(=N)N`: the compound was classed as inactive in assay [1] and in assay [2]. Further, the Potency result in assay [3] is “inactive”.

On to `NCCNC(=O)c1ccc(Cl)cc1`, for which the outcome in assay [1] was inactive. Further, in assay [3], the Potency result was “inactive”.

Regarding `CC(C)CC(NC(=O)C(COC(C)(C)C)NC(=O)C(Cc1ccc(O)cc1)NC(=O)C(CO)NC(=O)C(Cc1c[nH]c2ccccc12)NC(=O)C(Cc1cnc[nH]1)NC(=O)C1CCC(=O)N1)C(=O)NC(CCCN=C(N)N)C(=O)N1CCCC1C(=O)NNC(N)=O` (stereo not drawn), the outcome in assay [4] was inactive.

In the case of `CC1(C)[C@@H](C=C(Cl)Cl)[C@@H]1C(=O)OCc1c(F)c(F)cc(F)c1F`, in assay [4], the compound was classed as inactive. For the same compound, the Potency result in assay [5] is “inactive”. The activity, negative = inhibition in assay [6] (setting [7]) is 3.24%; in assay [6] (setting [8]), 1.84%.

Turning to `CC[C@H](C)[C@H](N)C1=N[C@H](C(=O)N[C@@H](CC(C)C)C(=O)N[C@@H](CCC(=O)O)C(=O)N[C@@H](C(=O)N[C@H]2CCCCNC(=O)[C@@H](CC(N)=O)NC(=O)[C@@H](CC(=O)O)NC(=O)[C@@H](Cc3cnc[nH]3)NC(=O)[C@@H](Cc3ccccc3)NC(=O)[C@@H]([C@@H](C)CC)NC(=O)[C@@H](CCCN)NC2=O)[C@@H](C)CC)CS1` ({Ileψ(thiazoline)Cys}-LE[d(aIle)]K[dOrn][d(aIle)][dF][dH][dD][dN]; lactam 4-C), in assay [4], the result was inactive.

Consider `CCCCCC(O)C1C(=O)OC(C)C(O)\C=C/C=C\C=C/C=C\C=C(\C)C(O)C(O)C(O)CC(O)CC(O)CC(O)CC(O)CC1O` (stereo not drawn), for which the call in assay [4] was inactive. The Potency entry in assay [5] was “inactive”. The activity, negative = inhibition is 11.9% in assay [6] (setting [7]) and -8.14% in assay [6] (setting [8]).

Take `C[C@@H]1CC[C@H]2[C@@H](C)C(=O)O[C@@H]3OC4(C)CC[C@@H]1C32OO4` (stereo partly drawn): in assay [4], the outcome was inactive. For the same compound, the Potency entry in assay [5] was “inactive”. In addition, the Potency was 0.0079 µM (active) in assay [6] (parasite line A) and 0.0071 µM (active) in assay [6] (parasite line B).

Turning to `Cc1ccc2c(c1)[C@@H]1CN(C)CC[C@H]1N2`, the call in assay [4] was inactive. Moreover, in assay [5], the Potency entry is “inactive”. In addition, the activity, negative = inhibition in assay [6] (setting [7]) was 6.31%; in assay [6] (setting [8]), 11.3%.

As to `CC(C)CC1NC(=O)C(CCCN)NC(=O)C(C(C)C)NC(=O)C2CCCN2C(=O)C(Cc2ccccc2)NC(=O)C(CC(C)C)NC(=O)C(CCCN)NC(=O)C(C(C)C)NC(=O)C2CCCN2C(=O)C(Cc2ccccc2)NC1=O` (stereo not drawn) (cyclo(FPV[Orn]LFPV[Orn]L); configuration not given here), the call in assay [4] was inactive.

Regarding `CC1(C)S[C@@H]2[C@H](N)C(=O)N2C1C(=O)O` (stereo partly drawn), the compound was called inactive in assay [4]. Moreover, in assay [5], the Potency result was “inactive”. In addition, the activity, negative = inhibition was 15.1% in assay [6] (at 12.8 µM (top of the series), parasite line A) and 13.6% in assay [6] (at 12.8 µM (top of the series), parasite line B).

As for `COc1ccc2c3c1O[C@H]1[C@@H](O)C=C[C@H]4C(C2)NCCC341` (stereo partly drawn), the result in assay [4] was inactive. Moreover, the Potency entry in assay [5] was “inactive”. For the same compound, the activity, negative = inhibition was 7.6% in assay [6] (setting [7]) and -2.8% in assay [6] (setting [8]).

Regarding `CNCC(=O)NC(CCCN=C(N)N)C(=O)NC(C(=O)NC(Cc1ccc(O)cc1)C(=O)NC(C(=O)NC(Cc1cnc[nH]1)C(=O)N1CCCC1C(=O)NC(C)C(=O)O)C(C)C)C(C)C` (stereo not drawn), the call in assay [4] was inactive.

Regarding `OCC(O)[C@H]1O[C@@H]2O[C@H](C(Cl)(Cl)Cl)O[C@@H]2[C@H]1O` (stereo partly drawn), the call in assay [4] was inactive. In addition, in assay [5], the Potency entry is “inactive”. Besides, the activity, negative = inhibition in assay [6] (setting [7]) is 8.92%; in assay [6] (setting [8]), 3.35%.

For `C[C@]12C=CC(=O)C=C1CC[C@@H]1C2CC[C@]2(C)OC(=O)CCC12` (stereo partly drawn), in assay [4], the outcome was inactive. The Potency result in assay [5] was “inactive”. The activity, negative = inhibition in assay [6] (setting [7]) was 2.99%; in assay [6] (setting [8]) it was 7.55%.

Consider `CCCCCc1cc(O)c2c(c1)OC(C)(C)C1CC=C(C)CC21` (stereo not drawn), for which, in assay [4], the compound was called inactive. Moreover, the figures for the Potency in assay [6] (parasite line A) and in assay [6] (parasite line B) were 3.55 µM (active) and 1.12 µM (active), respectively.

`Nc1nc(/C(=C/CC(=O)O)C(=O)NC2C(=O)N3C(C(=O)O)=CCSC23)cs1` (stereo not drawn): in assay [5], the Potency entry was “inactive”.
